# From PubChem BioAssay AID2717 (Broad Institute, 2010)
# In all, about 300,000 compounds went through this assay and about 3,200 (1.1%) were called active. The sample holds actives, similar compounds and a random draw of the others, so the mix is not that of the screen. Rule as the data show it: active = inhibition above about 75%; inconclusive = no clear call, values can overlap the other calls; inactive = below that; tested in HMLE shEcad cells.
# Experiment: cancer stem cell viability inhibitors, primary screen, luminescence (AID 2717)
# Conditions: cancer stem cell-like cells viability, at 7.5 µM, active compounds read high
row,Structure (SMILES),inhibition
1,COc1cc2cc(C(=O)N/N=C/c3cccc(OC)c3OC)[nH]c2cc1OC,8.69% (inactive)
2,CC1CCCCC1NC(=O)COc1ccc(C#N)cc1 (centres undefined),-1.85% (inactive)
3,COC(=O)c1c(NC(=O)COc2ccc(Cl)cc2Cl)sc2c1CC(C)(C)NC2(C)C,103% (active)
4,O=C(COC(=O)/C=C/c1ccc(Br)o1)Nc1cccc(S(=O)(=O)N2CCOCC2)c1,-14.4% (inactive)
5,O=C(Nc1cn(-c2ccccc2)nc1-c1ccccc1)c1ccccc1,-3.4% (inactive)
6,CCN(CC(=O)Nc1c(F)cccc1F)C(=O)c1ccc(-c2ccc(C(C)=O)cc2)o1,-4.76% (inactive)
7,O=C(CN1C(=O)NC2(CCCCCC2)C1=O)Nc1ccc([N+](=O)[O-])cc1,-18.6% (inactive)
8,CC(OC(=O)c1cc2ccccc2[nH]1)C(=O)N(C)c1ccccc1 (centres undefined),-15.8% (inactive)
9,O=C(COc1cccnc1[N+](=O)[O-])Nc1ccc(Cl)cc1F,-1.01% (inactive)
10,CC1(C)C=C2[C@H]3CC[C@@H]4[C@@]5(C)CCC(=O)C(C)(C)[C@@H]5CC[C@@]4(C)[C@]3(C)CC[C@@]2(C(=O)O)CC1,107% (active)
11,O=C(COc1ccc(Br)cc1F)NCC1(N2CCCCC2)CCCCC1,1.3% (inactive)
12,COc1cccc2sc(Nc3nc(C)c(C(C)=O)s3)nc12,17.8% (inactive)
13,CC(C)COc1ccc(C(=O)NNC(=O)CCC(=O)c2cccs2)cc1,-16.7% (inactive)
14,Cc1cccc(NC(=O)c2ccc(S(=O)(=O)N(C)c3ccccc3)cc2)n1,-22% (inactive)
15,N#Cc1ccc(CN2CCN(CC(=O)Nc3ccccc3C(=O)NC3CC3)CC2)cc1,-9.82% (inactive)
16,C=CCC[C@@H](Cc1ccc(F)cc1)C(=O)OC[C@@H](C)NC(=O)[C@H](CC=C)CC(=O)N(CCO)Cc1ccccc1,-1.95% (inactive)
17,O=C(Nc1cccc(S(=O)(=O)N2CCCC2)c1)c1cncc(Br)c1,-1.23% (inactive)
18,O=C(/C=C/c1ccc2c(c1)OCCO2)c1ccc(O)cc1,19.1% (inactive)
19,Nn1c(SCC(=O)Nc2ccc3c(c2)CCC3)nnc1C1CC1,-6.39% (inactive)
20,O=C(CSc1ncnc2sccc12)NC1CCS(=O)(=O)C1 (centres undefined),-16.5% (inactive)
21,COc1ccc(N=Nc2ccc(O)c(P(=O)(c3ccccc3)c3ccccc3)c2)cc1,13.4% (inactive)
22,O=C(COC(=O)c1ccc2c(c1)OCCO2)NCc1ccccc1Cl,-17.4% (inactive)
23,CC(C)(c1ccccc1)c1ccc(OCCN)cc1,37% (inactive)
24,CCOC(=O)CSC1=C(C#N)C(c2sccc2C)CC(=O)N1 (centres undefined),78.4% (active)
25,COc1ccc2c(c1)c1ncn(Cc3ccccn3)c(=O)c1n2C,-14.9% (inactive)
26,Cc1ccc(OCc2nc3ccccc3n2C)cc1,-4.74% (inactive)
27,O=C(O)/C=C/c1cn(Cc2ccccc2)nc1-c1cccs1,-3.63% (inactive)

row,Structure (SMILES),inhibition
1,O=C(O)c1ccc(Cn2c(=S)[nH]c3cc(Cl)ccc3c2=O)cc1,-3.92% (inactive)
2,CC1(C)C2CC[C@]3(C)C(CC=C4[C@@H]5C[C@@](C)(CO)CC[C@]5(C(=O)O)CC[C@]43C)[C@@]2(C)CC[C@@H]1O (some centres undefined),-8.25% (inactive)
3,O=C(CN1C(=O)NC2(CCOc3ccccc32)C1=O)Nc1cccc([N+](=O)[O-])c1 (centres undefined),0.94% (inactive)
4,Cc1ccccc1-c1cc(C(=O)NCc2cccs2)n(CC2CC(c3cccnc3)=NO2)n1 (centres undefined),10.1% (inactive)
5,CN1CCN(C2Cc3ccc(Cl)cc3Sc3ccc(F)cc32)CC1 (centres undefined),101% (active)
6,COc1ccccc1-c1sc2ccccc2c1-c1ccc(C(C)=O)cc1,29.6% (inactive)
7,COC(=O)CSc1ncnc2c1cnn2-c1ccc(C)cc1C,8.04% (inactive)
8,COc1ccc(-c2c(C#Cc3ccsc3)c3cc(-c4ccc(CN5CCOCC5)cc4)ccc3n2C)cc1,31.2% (inactive)
9,Cn1nnnc1SCC(=O)Nc1sccc1C(N)=O,-11.4% (inactive)
10,CC(=O)N1CCN(CC(=O)Nc2ccc(SC(F)F)cc2)CC1,5.6% (inactive)
11,CC(C)=CCc1c(O)c(CC=C(C)C)c2occ(-c3ccc(O)cc3)c(=O)c2c1O,100% (active)
12,Cc1c(C(=O)N2CCCc3ccccc32)sc2nc(-c3ccccc3)cn12,36.7% (inactive)
13,O=C1CCC/C=C/C[C@@H](CC(=O)N(CCO)Cc2ccccc2)C(=O)NC[C@H](c2ccccc2)O1,-5.63% (inactive)
14,COc1ccc2sc(-c3ccc(N(C)C)cc3)c(C#CCO)c2c1,113% (active)
15,O=C(CCNC(=O)c1ccc(Br)cc1)NCC(c1ccco1)N1CCCCC1 (centres undefined),-10.9% (inactive)
16,COc1ccc(-c2nc3cnccn3c2NC2CCCCC2)cc1-c1cccc(Cl)c1,105% (active)
17,COc1ccc(/C=C/C(=O)Nc2ccc(C34CC5CC(CC(O)(C5)C3)C4)cc2)cc1OC,91% (active)
18,CCCc1cc(=O)[nH]c(SCC(=O)c2c(N)n(CC(C)C)c(=O)n(C)c2=O)n1,83.8% (active)
19,CC[C@]1(O)C[C@@H]2CN(CCc3c([nH]c4ccccc34)[C@@](C(=O)OC)(c3cc4c(cc3OC)N(C)[C@H]3[C@@](O)(C(=O)OC)[C@H](OC(C)=O)[C@]5(CC)C=CCN6CC[C@]43[C@@H]65)C2)C1,80.5% (active)
20,O=C1C=C(c2cc(C(F)(F)F)cc(C(F)(F)F)c2)C[C@@H](c2ccc3c(c2)OCO3)C1,34.8% (inactive)
21,COc1ccc(N(CCC(=O)NCCc2ccccc2)S(=O)(=O)c2ccc(C)cc2C)cc1,0.378% (inactive)
22,CS(=O)(=O)c1ccc(C(=O)NNC(=O)c2cccs2)cc1,-0.179% (inactive)
23,CN(C)CCNC(=O)c1[nH]nc2c1CCc1ccccc1-2,-15.5% (inactive)
24,CC(=O)CCC(=O)c1ccc2ccccc2c1,-3.91% (inactive)
25,CCC[C@H]1CCCC/C=C\CCCC(=O)OCCN1C(=O)OC(C)(C)C,-20.7% (inactive)
26,CCOCCn1c(-c2ccccc2)nc2ccccc21,-0.165% (inactive)
27,C=CC[C@@H](CC(=O)N[C@H](CO)Cc1ccccc1)C(=O)N[C@H](C)COC(=O)[C@@H](CC=C)Cc1ccc(F)cc1,-14.7% (inactive)
